Sampled rows, rich in hits. Any-hit rate of the full collection: about 1.8%.
LGR2 inh: inhibitors of bursicon-induced LGR2 CRE-luciferase signal, primary screen, cell-based, HEK293, CRE-luciferase reporter, bursicon stimulation | Drosophila bursicon receptor LGR2 (rickets) | bursicon-stimulated, 4 h | inhibition, % at 9.99 µM | 0.35% of 380,000 active;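 active means drop in luminescence signal, shown as inhibition above about 50% in the replicate tests, limit read from the data, passing the limit was not always enough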;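 further: agonist challenge used bursicon conditioned medium at about half maximal strength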
PAX8 reporter: inhibitors of PAX8-driven TPO luciferase reporter, primary screen, RMG-I cells, single concentration. AID 652154, 2013. 1.2% of 360,000 active. SteadyGlo, 24 h. inhibition, % at 12.6 µM;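 active means mean replicate inhibition at least 60% with every replicate also reaching 60%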;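 further: luciferase light reporting Pax8 driven TPO promoter activity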
CFTR F508del cor: F508del CFTR correction, initial screen, CFBE line, single point; CFBE cells, YFP halide quenching; stimulated with forskolin plus potentiator P3; % fluorescence drop versus neutral controls; activity (quench increase), % at 7.58 µM; 0.36% of 350,000 active;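 active means mean added fluorescence quench of at least 8% versus neutral control, with both replicates also reaching 8%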;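 further: cells transiently co-express mutant CFTR-F508del with the halide-sensitive YFP; corrector assay measuring rescue of mutant channel to the surface after 24 h compound exposure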
EWS-Fli block: EWS/Fli-driven NR0B1 reporter inhibitors, primary screen, A673 cells, NR0B1 luciferase, luminescence, MLPCN library; viability-normalised; inhibition, % at 12.6 µM; AID 651661, 2012; 0.67% of 350,000 active;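 active means mean inhibition of at least 50% after viability correction, with every replicate also passing that limit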;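 further: firefly luciferase signal divided by Alamar Blue viability fluorescence both relative to DMSO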
Each line names hits and unclear results; the compound was inactive in the other large screens; ! = not confirmed by another sample.

Cc1ccc2[nH]c(-c3ccccc3)cc(=O)c2c1	CFTR F508del cor 10, EWS-Fli block 58 (no result: LGR2 inh)
CC(C)c1ccc(CNc2nc(NCC3CC3)nc3ccsc23)cc1	none
COc1ccccc1NC(=O)C[C@H]1CC[C@H]2[C@@H](COc3ccc(NC(=O)C(C)C)cc3C(=O)N2C)O1	none
CCN(C[C@H]1N[C@@](C)(C(=O)OC)[C@H]2C(=O)N(C)C(=O)[C@@H]12)C(=O)c1ccc(F)cc1	none
CCCCN1C(C)=CC(=C2C(=O)c3ccccc3C2=O)C=C1C	LGR2 inh 60
COc1ccc(CN(C)C[C@H]2OCCCC[C@H](C)Oc3ccc(NC(=O)Nc4ccc(C(F)(F)F)cc4)cc3C(=O)N([C@H](C)CO)C[C@@H]2C)cc1	PAX8 reporter 83.2, EWS-Fli block 71.1
Cc1c(C)c2ccc(OCC(=O)Nc3nccs3)cc2oc1=O	LGR2 inh 55.5 (no result: EWS-Fli block)
CC(C)OCCCNC(=O)CN1C(=O)c2cccc3cccc1c23	none
C[C@@H]1CCCCO[C@@H](CN(C)C)[C@@H](C)CN([C@H](C)CO)C(=O)c2cc(NC(=O)Nc3ccccc3)ccc2O1	none
COc1ccc(/C=N/Nc2nc(-c3ccc(C)cc3)c(NC(C)=O)s2)cc1OC	none
CN(C)c1nc(N)nc(-c2cccnc2)n1	none (no result: PAX8 reporter, CFTR F508del cor, EWS-Fli block)
CC(C)(C)c1ccc(-c2cc(N)n[nH]2)cc1	EWS-Fli block 62.6 (no result: LGR2 inh)
C=C(C)[C@@H]1CC[C@]2(C(=O)O)CC[C@]3(C)[C@H](CC[C@@H]4[C@@]5(C)CC[C@H](O)C(C)(C)[C@@H]5CC[C@]43C)[C@@H]12	none (no result: LGR2 inh)
COc1ccc(/C=C/C(=O)OCC(=O)Nc2ccc(Cl)cc2F)cc1S(=O)(=O)N1CCOCC1	none
Cc1ccc(-c2ccc3c(c2)O[C@H](CN(C)Cc2ccncc2)[C@@H](C)CN([C@H](C)CO)S3(=O)=O)cc1	EWS-Fli block 72 (no result: PAX8 reporter)
CCOC(=O)C1(Cc2cccc(OC)c2)CCCN(C(=O)c2cc(C)oc2C)C1 (configuration not stated)	none (no result: EWS-Fli block)
Cc1ccc2nc(-c3ccc4c(c3)OCCO4)cn2c1	LGR2 inh 91.3, PAX8 reporter 86.9, CFTR F508del cor 12.1
Cc1ccc(Nc2nnc(SCC(=O)c3ccc(Br)s3)s2)c(C)c1	none (no result: LGR2 inh, CFTR F508del cor)
CCN1CCN(Cc2ccc(NC(=O)c3cc(NC(=O)c4cnn(-c5ccccc5)c4N)cc(OC)c3)cc2C(F)(F)F)CC1	EWS-Fli block 61.3
CC(C)Cc1nc2n[nH]c(N)c2c2c1COC(C)(C)C2	none (no result: PAX8 reporter, CFTR F508del cor, EWS-Fli block)
COc1ccc(-n2cc(-c3ccccc3)c3c(N4CCOCC4)ncnc32)cc1	PAX8 reporter 64
CN1/C(=C\C(=O)C[n+]2ccc3ccccc3c2)C(C)(C)c2ccccc21	PAX8 reporter 78
COc1ccc(S(=O)(=O)Nc2cccc3c2O[C@@H](CN(C)C)[C@H](C)CN([C@@H](C)CO)C3=O)cc1	none
Cc1ccc(-c2ccc3c(c2)O[C@H](CN(C)C(=O)Nc2ccc(C(F)(F)F)cc2)[C@@H](C)CN([C@@H](C)CO)S3(=O)=O)cc1	CFTR F508del cor 8.7 (no result: PAX8 reporter)
OCCNCCOc1ccccc1-c1ccccc1	none (no result: LGR2 inh, CFTR F508del cor, EWS-Fli block)
COC(=O)C1=C(C)N(Cc2ccc(C(F)(F)F)cc2)C(=NCc2ccccc2)NC1c1ccc(C(F)(F)F)cc1 (configuration not stated)	LGR2 inh inconclusive, PAX8 reporter 84.4
CC1CC(C)CN(CCCNC(=O)C2CCCN(c3ncnc4c3nc3n4CCCCC3)C2)C1 (configuration not stated)	none
N=C(N)CCCOc1ccccc1-c1ccccc1	PAX8 reporter 63
CCN=C1NC(c2cccc(Cl)c2)C(C(=O)OC)=C(C)N1Cc1ccc(C(F)(F)F)cc1 (configuration not stated)	none
C[C@H]1CN([C@@H](C)CO)S(=O)(=O)c2ccc(-c3ccc(C#N)cc3)cc2O[C@@H]1CN(C)Cc1cccc(F)c1	PAX8 reporter 75.6
C[C@H]1CCCCO[C@H](CN(C)Cc2ccc(C(F)(F)F)cc2)[C@@H](C)CN([C@@H](C)CO)C(=O)c2cc(NS(=O)(=O)c3ccccc3)ccc2O1	PAX8 reporter 65
O=C(CNC(=O)c1ccc(F)cc1)NCc1ccc(Cl)cc1	none
COc1ccc(C(=O)c2sc(Nc3ccccc3)nc2N)cc1	none
O=C(CCn1c2c(c3ccccc31)CCCC2)NNC(=O)c1ccccc1[N+](=O)[O-]	none (no result: CFTR F508del cor, EWS-Fli block)
Cn1c(=O)[nH]c(=O)c2c1nc(CN1CCN(c3cccc(Cl)c3)CC1)n2CCCc1ccccc1	none
CN1CCN(c2ccc(S(=O)(=O)N3CCCCC3)cc2NC(=O)/C=C/c2ccc(Cl)c([N+](=O)[O-])c2)CC1	PAX8 reporter 87.7
CN(CCC#N)C(=O)COC(=O)c1ccc2c(=O)n3c(nc2c1)CCC3	none
CC1CC(C)CN(C(=O)/C=C/c2ccc([N+](=O)[O-])s2)C1 (configuration not stated)	PAX8 reporter 67.6
Oc1ccc(Cc2ccccc2)c2cccnc12	PAX8 reporter 87
C[C@@H]1CCCCO[C@H](CN(C)Cc2ccc(C(F)(F)F)cc2)[C@@H](C)CN([C@H](C)CO)C(=O)c2cc(NS(=O)(=O)c3ccccc3)ccc2O1	none
COc1ccc(-c2nc(CC(=O)Nc3cccc(S(=O)(=O)NC4=NCCC4)c3)cs2)cc1	PAX8 reporter 74.3
C[C@@H]1CN([C@@H](C)CO)C(=O)Cc2cc(NS(=O)(=O)c3ccc(Cl)cc3)ccc2O[C@H]1CN(C)Cc1ccc(Cl)c(Cl)c1	PAX8 reporter 85.7
Cc1ccc(-c2ccc(C3[C@@H]4CN(C(=O)Nc5ccc(C(F)(F)F)cc5)C[C@H]3N4)cc2)cc1 (some centres not stated)	PAX8 reporter 91.1!
CN(C)c1ccc(C2SCCN2C(=O)c2ccc([N+](=O)[O-])cc2)cc1 (configuration not stated)	none (no result: CFTR F508del cor, EWS-Fli block)
C[C@@H]1CN([C@H](C)CO)C(=O)c2cc(NS(=O)(=O)c3ccccc3)ccc2O[C@@H](C)CCCCO[C@H]1CN(C)Cc1ccc(C(F)(F)F)cc1	PAX8 reporter 102
CC(C)(C)c1ccc(C(=O)c2c[nH]c(C(=O)NCCCN3CCOCC3)c2)cc1	none (no result: LGR2 inh, CFTR F508del cor, EWS-Fli block)
COc1ccc(S(=O)(=O)Nc2ccc3c(c2)C(=O)N([C@H](C)CO)C[C@@H](C)[C@H](CN(C)CC2CCCCC2)OCCCC[C@@H](C)O3)cc1	none
C[C@@H]1CN([C@H](C)CO)S(=O)(=O)c2ccc(C#CC3CCCC3)cc2O[C@@H]1CN(C)C(=O)Nc1cc(F)ccc1F	PAX8 reporter 70
CCC1Sc2ccc(S(=O)(=O)CCC(=O)NC3CCCCCC3)cc2NC1=O (configuration not stated)	none
CC(c1ccccc1)c1nnc(NC(=O)c2ccc3c(c2)OCO3)s1 (configuration not stated)	none
C[C@@H]1CN([C@H](C)CO)C(=O)c2cccc(NC(=O)c3ccncc3)c2O[C@H]1CN(C)Cc1ccc(Cl)c(Cl)c1	PAX8 reporter 61
O=C(NCc1ccc2c(c1)OCO2)C(C(=O)c1ccccc1)n1cc(Cl)ccc1=O (configuration not stated)	PAX8 reporter 84.8
